Laboratory results reported in PMC4336329 (PLoS ONE, 2015).
The whole screen tested about 310,000 compounds, of which about 14,000 (4.5%) showed an effect of 50% or more. Effects have a minus sign here. The entries come from a sample that favours strong results as a whole.

molecular target: human ether-à-go-go-related gene (hERG) potassium channel (human, UniProt Q12809); experiment: primary screen, population patch clamp on CHO cells stably expressing hERG; higher = less effect of the substance
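Further: peak tail current of the secondary pulse compared with the same well before compound.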

Sequence of human ether-à-go-go-related gene (hERG) potassium channel (Q12809 whole entry, looked up): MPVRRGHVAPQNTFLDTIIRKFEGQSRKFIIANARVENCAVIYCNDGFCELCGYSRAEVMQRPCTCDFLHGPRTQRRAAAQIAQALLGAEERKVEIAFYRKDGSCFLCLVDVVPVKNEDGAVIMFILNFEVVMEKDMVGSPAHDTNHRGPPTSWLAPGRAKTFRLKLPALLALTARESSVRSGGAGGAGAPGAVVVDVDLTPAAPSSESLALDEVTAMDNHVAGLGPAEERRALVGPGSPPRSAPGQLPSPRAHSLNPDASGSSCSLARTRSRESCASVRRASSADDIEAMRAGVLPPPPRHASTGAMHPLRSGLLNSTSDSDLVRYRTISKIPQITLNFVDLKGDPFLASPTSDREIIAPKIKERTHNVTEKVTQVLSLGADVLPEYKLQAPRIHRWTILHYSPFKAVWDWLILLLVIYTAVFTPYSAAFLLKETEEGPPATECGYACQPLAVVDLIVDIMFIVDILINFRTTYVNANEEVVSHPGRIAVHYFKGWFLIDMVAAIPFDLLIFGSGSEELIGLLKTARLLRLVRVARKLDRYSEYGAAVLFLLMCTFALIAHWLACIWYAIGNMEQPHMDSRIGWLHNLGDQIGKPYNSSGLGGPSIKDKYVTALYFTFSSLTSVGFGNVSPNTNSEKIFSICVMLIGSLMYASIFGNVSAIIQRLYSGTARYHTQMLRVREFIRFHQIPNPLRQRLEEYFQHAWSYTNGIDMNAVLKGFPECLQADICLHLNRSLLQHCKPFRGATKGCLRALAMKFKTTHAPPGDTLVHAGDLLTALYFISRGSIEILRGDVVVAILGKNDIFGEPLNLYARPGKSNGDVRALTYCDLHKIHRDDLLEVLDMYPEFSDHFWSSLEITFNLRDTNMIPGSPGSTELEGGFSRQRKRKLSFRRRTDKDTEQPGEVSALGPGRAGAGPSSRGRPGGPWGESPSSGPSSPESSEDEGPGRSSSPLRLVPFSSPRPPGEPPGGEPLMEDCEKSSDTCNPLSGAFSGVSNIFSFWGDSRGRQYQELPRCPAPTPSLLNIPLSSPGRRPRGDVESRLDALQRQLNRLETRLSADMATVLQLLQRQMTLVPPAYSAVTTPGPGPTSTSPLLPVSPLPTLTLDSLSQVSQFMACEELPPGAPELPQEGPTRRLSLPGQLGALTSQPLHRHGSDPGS

Structure (SMILES) | hERG current change (%, negative = inhibition) at 10uM
Cc1ccc(-n2cc(CNCCN3CCOC3=O)c(-c3ccc(F)cc3)n2)cc1 | -63.2%
COc1ccc(NC(=O)c2oc3ccccc3c2NC(=O)C2CCCO2)cc1OC (stereo not drawn) | -17.8%
COc1ccc2c(c1)CC/C2=N\NC(=O)c1ccccc1 | -3.69%
Cc1ccccc1OCC(O)CN.Cl.O (stereo not drawn) | -1.72%
Cc1ccc(C(c2nnnn2CC2CCCO2)N2CCN(Cc3ccccc3)CC2)cc1 (stereo not drawn) | -74.9%
C=CCNC(=O)/C(=C\c1cccc([N+](=O)[O-])c1)NC(=O)c1ccccc1 | -53.4%
COc1cccc(C(=O)N2CCN(C(=O)c3cccc(F)c3)CC2)c1 | -0.0938%
Cc1cc(C)cc(NC(=S)N2CCN(CCO)CC2)c1 | 14.3%
CS(=O)(=O)N1CCN(CCN2C(=O)c3cccc4cccc(c34)C2=O)CC1 | 7.17%
Cc1ccccc1NC(=O)CCc1nnc2ccc(N3CCC4(CC3)OCCO4)nn12 | 8.74%
O=C(NCCc1ccc(F)cc1)NC12CC3CC(CC(C3)C1)C2 | -13.4%
N#Cc1sc2nc3c(c(-c4ccco4)c2c1N)CCCC3 | -3.21%
Cc1cccc(NC(=O)COc2coc(CN3CCN(c4ccccc4)CC3)cc2=O)c1 | -7.9%
CCCC(c1nnnn1Cc1ccco1)N1CCN(C2CCCC2)CC1 (stereo not drawn) | -31%
COc1cccc(OCC(=O)Nc2c3c(nn2-c2ccccc2)CS(=O)(=O)C3)c1 | -48.5%
Cc1cc(C)nc(/N=C(\N)Nc2cccc([N+](=O)[O-])c2)n1 | -28.7%
O=C(OCC(=O)N1CCN(C(=O)c2ccco2)CC1)c1cc(-c2ccco2)nc2ccccc12 | -69.7%
Cc1ncoc1C(=O)Nc1cccc(Cl)c1 | -7.91%
CCOc1ccc(N=Nc2c(C)[nH]n(-c3ccccc3)c2=O)cc1 | 18.6%
COc1ccc(C(=O)NCCN2C(=O)S/C(=C\c3cccnc3)C2=O)cc1[N+](=O)[O-] | -63.8%
Cc1ccc(C(=O)COC(=O)CNC(=O)C(c2ccccc2)c2ccccc2)cc1[N+](=O)[O-] | 4.33%
CCC1CCc2sc(C(=O)NCC3CCCO3)cc2C1 (stereo not drawn) | -12.1%

Structure (SMILES) | hERG current change (%, negative = inhibition) at 10uM
O=C(CSc1nnc(NC(=O)c2ccccc2F)s1)NC1CC1 | 19.2%
O=C(NNc1ccccc1[N+](=O)[O-])Nc1cccc(Cl)c1 | 19.3%
Cc1cccc(C)c1OCc1cc(C(=O)N(Cc2nccn2C)C(C)C)no1 | -5.91%
COc1ccc2c(c1)c(C(=O)N/N=C/c1ccc(Cl)cc1)c(C)n2C | -58.6%
O=C(CNC(=O)c1ccco1)N/N=C/c1cccs1 | 14.9%
CC(C)(C)c1cc(CN2CCN(CCO)CC2)cc(C(C)(C)C)c1O | -19%
CCC(=O)N(CCc1ccc(OC)c(OC)c1)Cc1cc2ccc(C)cc2n2nnnc12 | -76.8%
Cc1ccc(S(=O)(=O)CCC(=O)Nc2ccc(Br)cc2)cc1 | -7.37%
COc1cc(/C=C2\C(=O)ON=C2c2ccccc2)cc(Cl)c1O | -49.9%
Cc1ccc(S(=O)(=O)CC(=O)Nc2ncc([N+](=O)[O-])s2)cc1 | 21.8%
C=CCN1C(=O)/C(=C/C=C2/N(CC)c3ccc(S(=O)(=O)N(C)C)cc3N2CC)SC1=S | -56%
O=C(CCc1nc2ccccc2c(=O)[nH]1)Nc1nnc(SCc2ccc(F)cc2)s1 | 7.47%
CC(NCc1cc(Br)ccc1OCC(N)=O)C12CC3CC(CC(C3)C1)C2.Cl (stereo not drawn) | -55.8%
Cc1ccc[n+](C2C(c3ccc([N+](=O)[O-])cc3)C(C#N)=C([S-])NC2(O)C2CC2)c1 (stereo not drawn) | 0.00258%
CC(=O)NC1CC2CCCC(C1)N2S(=O)(=O)c1ccccc1 (stereo not drawn) | 16.3%
COC(=O)CSc1nnc(-c2ccoc2C)n1-c1ccc(C)cc1 | -37%
COc1ccc(-c2nc(CN3CCN(Cc4cccc(Cl)c4)CC3)c(C)o2)cc1 | -33.1%
O=C(NC1CCCCC1)C12CC3CC(C1)CC(n1cncn1)(C3)C2 | 0.934%
COc1cc(OC)c(C2=NOC(C(=O)Nc3ccc4c(c3)OCO4)C2)cc1Cl (stereo not drawn) | 10.7%
CCOC(=O)c1[nH]c(C)c(C(=O)N2CCN(c3ccccc3)CC2)c1C | -13.2%
COc1ccc(Nc2nc(-c3ccccc3)c3ccccc3n2)cc1 | -5.22%
CN(C(=O)CSc1nc(-c2ccccc2)cs1)C1CCS(=O)(=O)C1 (stereo not drawn) | -19.6%

Structure (SMILES) | hERG current change (%, negative = inhibition) at 10uM
COc1ccc(C(=O)NCc2ccccc2CN2CCCC2)cc1S(=O)(=O)Nc1ccc(C)cc1 | -57.9%
CCc1c(C)nc2ncnn2c1N1CCC(C(=O)NCc2cccs2)CC1 | -44.4%
Cc1c2cnn(CC(=O)N3CCC4(CC3)OCCO4)c(=O)c2c(C)n1Cc1ccccc1 | -0.415%
COc1ccc(CNC(=O)C2CC(c3ccccc3[N+](=O)[O-])=NO2)cc1 (stereo not drawn) | -27.7%
CCOC(=O)c1cn2nc(Oc3ccc(C#N)cc3)ccc2n1 | -54.1%
Clc1ccc(-c2nnc3n2CCCS3)cc1 | 6.34%
COC(=O)C1=C(C)N=C2SCCC(=O)N2C1/C=C/c1ccccc1 (stereo not drawn) | -16.8%
CCOc1cccc(C(=O)Nc2ccccc2N2CCN(C(=O)C(C)C)CC2)c1 | -70%
N#CCC(=O)Nc1ncn(Cc2ccccc2Cl)n1 | 15.4%
c1ccc(C2CCCN(Cc3nc(CC4CC4)no3)CC2)cc1 (stereo not drawn) | 2.97%
O=C(COc1cccnc1[N+](=O)[O-])Nc1ccc2c(c1)OCO2 | 6.1%
N#Cc1cccnc1N1CCN(C(=O)c2ccc3c(c2)S(=O)(=O)c2ccccc2C3=O)CC1 | -22.7%
CCCCCCC1CC(CC(=O)Nc2ccc([N+](=O)[O-])cc2)C(=O)O1 (stereo not drawn) | -12.4%
COc1ccc(OC)c(NC(=O)CSc2nnc(C3CCCCC3)o2)c1 | -19%
Cc1cccn2c(=O)c3cc(C(=O)NC4CCCC4)c(=N)n(Cc4ccc(F)cc4)c3nc12 | -68.2%
CCOc1ccccc1-c1nc(CN2CCC(C(=O)N3CCOCC3)CC2)c(C)o1 | -5.13%
CCC(C(=O)NCc1ccc(C)cc1)c1ccccc1 (stereo not drawn) | -1.35%
Cc1ccc(S(=O)(=O)Cn2nnnc2C(C(C)C)N2CCC(C(N)=O)CC2)cc1 (stereo not drawn) | 19%
COc1ccccc1C(=O)OCC(=O)Nc1ccc(Cl)cn1 | 10.1%
COc1cc(NC(=O)c2ccc(COCC(F)(F)F)cc2)cc(OC)c1OC | 1.25%
CC(=O)c1ccc(Nc2ccc(-c3ccccc3C)nn2)cc1 | -17.5%
O=C(Cn1nc(Cc2ccncc2)c2ccccc2c1=O)N1CCc2ccccc2C1 | -44.4%

Structure (SMILES) | hERG current change (%, negative = inhibition) at 10uM
CCOC(=O)C(C)Oc1ccc(OCc2ccccc2)cc1 (stereo not drawn) | 20.1%
COc1ccc(NC(=O)c2c3c(nc4ccccc24)CCC3)cc1 | 10.1%
COc1ccc(OCC(O)Cn2c(=N)n(CCN3CCCCC3)c3ccccc32)cc1.Cl (stereo not drawn) | -68.1%
CSc1sc(-c2nnc(SCC(=O)Nc3ccc(Cl)cc3)n2C)c2c1C=CCC2 | 10.5%
Cc1nc2sc3c(c2c(=O)o1)CCC3 | 4.18%
Cc1ccc2c(c1)N(CCC(=O)NCCCOC(C)C)C(=O)C(C)O2 (stereo not drawn) | -0.496%
O=C(NCCCN1CCOCC1)NC12CC3CC(CC(C3)C1)C2 | 1.72%
CC(C)N1CCN(Cc2cccn2-c2nccs2)CC1CCO (stereo not drawn) | 10.2%
CCOC(=O)C1CCN(S(=O)(=O)c2cccc(-c3cn4cc(Cl)ccc4n3)c2)CC1 | -58%
COc1ccc(CC(=O)N2CC(C)CC(C)C2)cc1OC (stereo not drawn) | 5.21%
O=C(O)COCc1nc2ccccc2s1 | -7.92%
Cc1ccnc(NC(=O)C2CCCN(c3ncnc4c3nc3n4CCCCC3)C2)c1 (stereo not drawn) | -45.6%
O=C(CCC1CCCC1)Nc1ccon1 | 12.2%
N#Cc1ccc(OCCN2CCc3ccccc3C2)cc1 | -45.2%
Cc1ccc(OCCC(=O)NNC(=O)c2nn(C)c(=O)c3ccccc23)cc1 | -33.1%
COc1ccc([N+](=O)[O-])cc1NC(=O)CCCOc1ccccc1 | 21.6%
CN(C(=O)COC(=O)C12CC3CC(CC(Cl)(C3)C1)C2)C1(C#N)CCCCC1 | -53.5%
CCNC(=S)NNC(=O)c1nn(C)c(C)c1Cl | 19%
CCn1c(SCC(=O)NNC(=O)c2ccccc2)nnc1-c1ccncc1 | -5.25%
CCN(CCNC(=O)C1CCN(S(C)(=O)=O)CC1)c1ccccc1 | -1.8%
COc1ccc(CCNC(=O)C2CCN(C(=O)c3cccc(Cl)c3)CC2)cc1OC | 11.5%
